Records with an inconclusive call do not appear. Entries that show only a call come without a potency. Activity calls are given as the source filed them. Calls come from the whole dose curve; as a rule, active = well fitted curve in the direction sought with a large enough effect; inconclusive = small, poorly fitted or top-dose-only effect, or another doubt; inactive = no such curve, though single readings can be large; an effect the other way counts as inactive or inconclusive.
Legend:
[1] = molecular target: Aldehyde dehydrogenase, mitochondrial (Homo sapiens) (UniProt P05091); assay: qHTS for Inhibitors of the Aldehyde Dehydrogenase Family (ALDH2) Primary screen (AID 2061308); note: nearly all actives have a fitted effect of over 55% in size
[2] = molecular target: Retinaldehyde dehydrogenase 3 (Homo sapiens) (UniProt P47895); assay: qHTS for Inhibitors of the Aldehyde Dehydrogenase Family (ALDH1A3) Primary screen (AID 2061315)

c1nc(NCCCN2CCOCC2)c2cc(-c3ccc4c(c3)OCO4)ccc2n1
Potency [1]: inactive | Potency [2]: inactive

O=C(N1CCc2cc([S+](=O)([O-])N3CCN([S+](=O)([O-])c4c(F)cccc4F)CC3)ccc2C1)C(F)(F)F
Potency [1]: inactive | Potency [2]: inactive

Cc1cccc(-c2ccc3ncnc(NCc4cccnc4)c3c2)c1
Potency [1]: inactive | Potency [2]: inactive

CC(Nc1nc(-c2ccccc2C(F)(F)F)nc2ccccc12)c1ccc(-c2cccc(C(F)(F)F)c2)cc1 (stereo not given)
Potency [1]: inactive | Potency [2]: inactive

COc1ccc(Cn2ncc3c4sc(C)cc4n(C)c3c2=O)cc1F
Potency [1]: inactive | Potency [2]: inactive

COc1cccc(C2N=C(Nc3nc4ccccc4o3)NC3=C2C(=O)CCC3)c1 (stereo not given)
Potency [1]: inactive | Potency [2]: inactive

Cc1ccc(NS(=O)(=O)c2ccc3c(c2)CCC(=O)N3)cc1C
Potency [1]: inactive | Potency [2]: inactive

CC(=O)N1c2ccc(S(=O)(=O)Nc3ccc(C)c(C)c3)cc2CC1C (stereo not given)
Potency [1]: inactive | Potency [2]: inactive

Cc1ccc(-n2c(=O)ccc(=O)n2CC(=O)N(C)C(C)c2ccco2)cc1 (stereo not given)
Potency [1]: inactive | Potency [2]: inactive

Fc1ccc(Nc2cc(-c3ccccc3)nc(-c3ccncc3)n2)cc1F
Potency [1]: inactive | Potency [2]: inactive

CC(=O)N1CCc2cc(S(=O)(=O)N3CCN(S(=O)(=O)c4c(F)cccc4F)CC3)ccc21
Potency [1]: inactive | Potency [2]: inactive

CCn1c(-c2nonc2N)nc2c(C#CCO)ncc(OCCCN)c21
Potency [1]: inactive | Potency [2]: inactive

CC(C)CC(O)C(=O)Nc1cc(C(F)(F)F)ccc1Cl (stereo not given)
Potency [1]: inactive | Potency [2]: inactive

Cc1nc(NC2CCCCC2)c2nc(-c3ccccc3)n(CC3CCN(C)CC3)c2n1
Potency [1]: inactive | Potency [2]: inactive

Cc1ccc(S(=O)(=O)Nc2ccccc2C(=O)Nc2cccc(-c3ccccc3)c2)cc1
Potency [1]: inactive | Potency [2]: inactive

Cn1nnnc1Sc1ncnc2scc(-c3ccccc3Br)c12
Potency [1]: inactive | Potency [2]: inactive

Oc1cc(-c2ccc(N3CCCCC3)nc2)cc2cccnc12
Potency [1]: inactive | Potency [2]: inactive

COc1ccc(C2=Nn3c(nnc3-c3ccccc3C(F)(F)F)SC2)cc1O[C@H]1CCOC1
Potency [1]: inactive | Potency [2]: inactive

COc1cccc(C2c3c(ncn(-c4ccccn4)c3=N)Oc3ccc4ccccc4c32)c1 (stereo not given)
Potency [1]: inactive | Potency [2]: inactive

CC(C)(C)OC(=O)Cc1nnc(CNC(=O)c2ccccc2)s1
Potency [1]: inactive | Potency [2]: inactive

O=P(c1ccccc1)(c1ccccc1)c1cnc2ccccn12
Potency [1]: inactive | Potency [2]: inactive

Cc1ccc2oc(NC3=NC4(CCCC4)C4=C(CCCC4=O)N3)nc2c1
Potency [1]: inactive | Potency [2]: inactive

CCOc1cc(CCNC(=O)c2cc3sccc3n2Cc2ccccc2)cc(F)c1OCC
Potency [1]: inactive | Potency [2]: inactive

O=C1c2ccccc2C(=O)N1Cc1ccccc1
Potency [1]: inactive | Potency [2]: inactive

Cc1cccc(-n2cnc3cc(C(=O)N4CC(C)CC(C)C4)ccc32)c1 (stereo not given)
Potency [1]: inactive | Potency [2]: inactive

C=C(C(=O)O)[C@H]1C[C@]2(C)C(=O)CC[C@]23O[C@H]1C[C@@H]3C
Potency [1]: inactive | Potency [2]: inactive

Cc1csc(CNc2ncnc3ccc(-c4cccnc4)cc23)c1
Potency [1]: inactive | Potency [2]: inactive

COc1ccc(C2Nc3ccccc3C(=O)N2Cc2ccncc2)cc1COc1c(C)cc(NC(C)=O)cc1C (stereo not given)
Potency [1]: inactive | Potency [2]: inactive

CN(Cc1nccs1)c1ncnc2ccc(-c3ccc4c(c3)OCO4)cc12
Potency [1]: inactive | Potency [2]: inactive

O=C(O)c1ccc2c(c1)C(=O)N([C@H](Cc1ccccc1)C(=O)O)C2=O
Potency [1]: inactive | Potency [2]: inactive

Cc1cccc(CNc2ncnc3ccc(-c4ccoc4)cc23)c1
Potency [1]: inactive | Potency [2]: inactive

Cc1ccc(NS(=O)(=O)c2ccc3c(c2)CCC(=O)N3)cc1F
Potency [1]: inactive | Potency [2]: inactive

CN(C)CCCN1CCCN(C(=O)c2cccc(-c3cc(O)c4ncccc4c3)c2)C1
Potency [1]: inactive | Potency [2]: inactive

COc1cc(OC)cc(N2CCN(C(=S)Nc3cc(C)cc(C)n3)CC2)c1
Potency [1]: inactive | Potency [2]: inactive

O=S(=O)(c1ccsc1)N1CCN(c2nc(-c3cccs3)nc3ccccc23)CC1
Potency [1]: inactive | Potency [2]: inactive

O=C(NCCc1nc2ccccc2n1CCOc1cc(F)ccc1F)C1CCCCC1
Potency [1]: inactive | Potency [2]: inactive

CC(C)(C)OC(=O)Cc1nnc(-c2cc3ccccc3[nH]2)o1
Potency [1]: inactive | Potency [2]: inactive

Cc1cc(N[S+](=O)([O-])c2cc3c(cc2Cl)CCC(=O)N3)ccc1Cl
Potency [1]: inactive | Potency [2]: inactive

Cc1cc(C)n2ncc(C(=O)NC(C)C)c2n1
Potency [1]: inactive | Potency [2]: inactive

C/C(=C\c1ccc2c(c1)OCCO2)C1Nc2cccc3cccc(c23)N1
Potency [1]: inactive | Potency [2]: inactive

O=C(Cn1nc(C2CC2)ccc1=O)NCCc1ccccc1
Potency [1]: inactive | Potency [2]: inactive

O=C(O)c1ccnc2c(O)cccc12
Potency [1]: inactive | Potency [2]: inactive

CCCn1c(C)nc2c(N(CCN(CC)CC)CCN(CC)CC)nc(C)nc21
Potency [1]: inactive | Potency [2]: inactive

Cc1nnc(-c2cnn(C)c2N)n1CCc1cccs1
Potency [1]: inactive | Potency [2]: inactive

O=C(Nc1nnc(-c2ccncc2)s1)NC12CC3CC(CC(C3)C1)C2
Potency [1]: inactive | Potency [2]: inactive

O=S(=O)(c1ccc2nc(Cl)c(Cl)nc2c1)N1CCN(S(=O)(=O)c2c(F)cccc2F)CC1
Potency [1]: inactive | Potency [2]: inactive

CC(C)Nc1cccc(S(=O)(=O)N2CCCN(S(=O)(=O)c3ccc4c(c3)OCCO4)CC2)c1
Potency [1]: inactive | Potency [2]: inactive

Cc1ccc(OCCn2c(CCNC(=O)c3cccc(C#N)c3)nc3ccccc32)cc1
Potency [1]: inactive | Potency [2]: inactive

CC(=O)c1ccc(NC(=O)Nc2nnc(-c3ccncc3)s2)cc1
Potency [1]: inactive | Potency [2]: inactive

CC1=C(C(=O)Nc2nc3ccccc3s2)C(c2[nH]ncc2Cl)N=C(Nc2nc3ccccc3o2)N1 (stereo not given)
Potency [1]: inactive | Potency [2]: inactive

Cc1csc(CNc2ncnc3ccc(-c4ccc(C(=O)O)o4)cc23)n1
Potency [1]: inactive | Potency [2]: inactive

Cn1c2cc(S(C)(=O)=O)sc2c2cnn(Cc3ccccc3F)c(=O)c21
Potency [1]: inactive | Potency [2]: inactive

COc1ccccc1OCCN1CC(COc2cccc3[nH]c4ccccc4c23)OCC1=O (stereo not given)
Potency [1]: inactive | Potency [2]: inactive

Cc1cc2c(s1)c1c(C)nn(Cc3ccc(F)cc3)c(=O)c1n2C
Potency [1]: inactive | Potency [2]: inactive

Cc1cccc(-n2cnc3cc(C(=O)N4CCCCCC4)ccc32)c1
Potency [1]: inactive | Potency [2]: inactive

FC(F)(F)c1cccc(-c2nc(NCc3ccc(-c4ccnc(C(F)(F)F)c4)cc3)c3ccccc3n2)c1
Potency [1]: inactive | Potency [2]: inactive

Cc1ccc(NS(=O)(=O)c2ccc3c(c2)N(C)C(=O)CO3)cc1C
Potency [1]: inactive | Potency [2]: inactive

Cc1cccc(CNc2ncnc3ccc(-c4ccccc4Cl)cc23)c1
Potency [1]: inactive | Potency [2]: inactive

c1csc(CNc2ncnc3ccc(-c4ccc5c(c4)OCO5)cc23)n1
Potency [1]: inactive | Potency [2]: inactive

Oc1ccc(CNc2ccc3ccccc3n2)c2cccnc12
Potency [1]: inactive | Potency [2]: inactive

O=[S+]([O-])(c1ccc2ncsc2c1)N1CCN([S+](=O)([O-])c2c(F)cccc2F)CC1
Potency [1]: inactive | Potency [2]: inactive

CCCCC(O)C(=O)Nc1cc(C(F)(F)F)ccc1Cl (stereo not given)
Potency [1]: inactive | Potency [2]: inactive

Cc1ccc(OCCn2c(CCNC(=O)c3ccccc3)nc3ccccc32)cc1
Potency [1]: inactive | Potency [2]: inactive

Cc1cc(OCCCSc2nc(-c3ccc(C(C)(C)C)cc3)nc3cc(=O)[nH]n23)ccc1Cl
Potency [1]: inactive | Potency [2]: inactive

Cc1cc(Nc2nc(-c3ccccc3)nc3ccccc23)n[nH]1
Potency [1]: inactive | Potency [2]: inactive

CCOC(=O)C1CCC(C(=O)Nc2ccc([S+](=O)([O-])Nc3nccs3)cc2)CC1 (stereo not given)
Potency [1]: inactive | Potency [2]: inactive

C=CCNc1oc(-c2ccc(-c3ccccc3)cc2)nc1C#N
Potency [1]: inactive | Potency [2]: inactive

CCc1cccc(Nc2nn3c(=O)c4ccccc4nc3s2)c1
Potency [1]: inactive | Potency [2]: inactive

O=C(Nc1ccc2ccccc2c1)Nc1nnc(-c2ccccc2Cl)s1
Potency [1]: inactive | Potency [2]: inactive

Nc1ccc(S(=O)(=O)Nc2cccc3cccnc23)cc1
Potency [1]: inactive | Potency [2]: inactive

Cc1ccc(NS(=O)(=O)c2cccc(F)c2)cc1C
Potency [1]: inactive | Potency [2]: inactive

O=C1CCCC2=C1C(c1cccc(Cl)c1)N=C(Nc1nc3ccccc3o1)N2 (stereo not given)
Potency [1]: inactive | Potency [2]: inactive

Fc1cccc(CNc2ncnc3ccc(-c4cccc(Cl)c4)cc23)c1
Potency [1]: inactive | Potency [2]: inactive

CCOc1ccc(CCNC(=O)C2=C(C)OCCO2)cc1OCC
Potency [1]: inactive | Potency [2]: inactive

CS(=O)(=O)c1ccc(C(=O)OC(C(=O)NC2C3CC4CC(C3)CC2C4)c2ccccc2)cc1[N+](=O)[O-] (stereo not given)
Potency [1]: inactive | Potency [2]: inactive

c1nc(OCc2cnc[nH]2)c2cc(-c3ccc4c(c3)OCO4)ccc2n1
Potency [1]: inactive | Potency [2]: inactive

Cn1nnnc1Sc1ncnc2scc(-c3cccc4c3sc3ccccc34)c12
Potency [1]: inactive | Potency [2]: inactive

Cc1ccc([S+](=O)([O-])n2cc(-c3ccc(-c4ccccc4)cc3)c3ccccc32)cc1
Potency [1]: inactive | Potency [2]: inactive

Cc1cc(C)nc(NC(=S)N2CCN(c3ccncc3)CC2)c1
Potency [1]: inactive | Potency [2]: inactive

Nc1cc(-c2nc(Nc3ccc(F)c(F)c3)c3ccccc3n2)ccn1
Potency [1]: inactive | Potency [2]: inactive

CCOc1ccc(C(=O)Nc2ccc(-c3nc4ccccc4o3)cc2)cc1[N+](=O)[O-]
Potency [1]: inactive | Potency [2]: inactive

FC(F)(F)c1ccccc1-c1nc(NCc2ccc(-c3ccc4c(c3)OCO4)cc2)c2ccccc2n1
Potency [1]: inactive | Potency [2]: inactive

N#CCC(C1CCCC1)n1cc(-c2ncnc3[nH]ccc23)cn1 (stereo not given)
Potency [1]: inactive | Potency [2]: inactive

CCN(CC)CCCCn1c(-c2ccccc2)nc2c(NCCOC)nc(C)nc21
Potency [1]: inactive | Potency [2]: inactive

COc1ccc(C2=Nn3c(nnc3-c3ccc(OC)c(OC)c3)SC2)cc1OC
Potency [1]: inactive | Potency [2]: inactive

O=C1c2ccccc2C(=O)N1c1cccc2cnccc12
Potency [1]: inactive | Potency [2]: inactive

Cc1cccc(CNc2ncnc3ccc(-c4cccc(Cl)c4)cc23)c1
Potency [1]: inactive | Potency [2]: inactive

CNc1oc(-c2cccc3cnccc23)nc1C#N
Potency [1]: inactive | Potency [2]: inactive

O=C(CSc1nc2ccc(S(=O)(=O)N3CCOCC3)cc2[nH]1)N1CCOCC1
Potency [1]: inactive | Potency [2]: inactive

CCCCN(C)C(=O)Cn1nc(-c2ccc(C(F)(F)F)cc2)ccc1=O
Potency [1]: inactive | Potency [2]: inactive
